ALDH1A1 inh: inhibitors of human aldehyde dehydrogenase 1A1. AID 1030. Potency, µM (series often up to 75.3 µM), for the others: at the highest dose activity, negative = inhibition, most hits filed as inhibitors. 7.3% of 220,000 active. P00352. Purified ALDH1A1, NADH fluorescence, propionaldehyde substrate;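 note: potency is the fitted concentration of half-maximal effect; plate controls were no enzyme wells and a reference inhibitor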
Target sequence (P00352 whole entry, looked up): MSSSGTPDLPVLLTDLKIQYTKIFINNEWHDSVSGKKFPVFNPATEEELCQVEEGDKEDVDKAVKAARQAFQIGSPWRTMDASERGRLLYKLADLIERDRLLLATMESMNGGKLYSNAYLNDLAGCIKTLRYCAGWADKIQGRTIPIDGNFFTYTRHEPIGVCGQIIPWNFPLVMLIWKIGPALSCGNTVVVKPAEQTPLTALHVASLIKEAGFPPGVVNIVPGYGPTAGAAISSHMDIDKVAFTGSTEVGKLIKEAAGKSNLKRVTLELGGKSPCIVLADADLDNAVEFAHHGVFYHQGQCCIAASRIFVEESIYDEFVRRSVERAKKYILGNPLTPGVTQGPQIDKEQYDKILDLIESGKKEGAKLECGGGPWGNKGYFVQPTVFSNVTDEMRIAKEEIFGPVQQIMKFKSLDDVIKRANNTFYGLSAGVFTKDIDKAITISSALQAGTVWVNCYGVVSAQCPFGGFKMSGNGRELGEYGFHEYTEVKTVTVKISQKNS
HPGD inh: inhibitors of human 15-hydroxyprostaglandin dehydrogenase (HPGD). P15428. purified HPGD, NADH fluorescence kinetic, PGE2 substrate. Potency, µM, without a hit: top-dose activity change, negative = inhibition, actives largely listed as inhibitors. 4.3% of 150,000 active; note: potency is the fitted concentration of half-maximal effect
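20 nM HPGD preincubated 15 min at room temperature with compound in 50 mM Tris-HCl pH 8, 0.01% Tween 20. Started with 1 mM NAD+ and 30 uM prostaglandin E2; NADH fluorescence (360/450 nm) read 5 times over 30-s intervals, last minus first.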
PNC assembly inh: inhibitors of perinucleolar compartment assembly | PC3M PTB-GFP, PNC prevalence imaging, 16 h; stronger effect = lower value | activity change (PNC), negative = inhibition, % at 10 µM | 3.1% of 140,000 active;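 active = readout at or below -70, meaning at least 70% loss of cells showing the perinucleolar compartment, a nuclear body marking cancer cells; inconclusive = readout between -30 and a set limit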;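 note: plate controls were DMSO wells for no effect and camptothecin positive control wells for full effect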
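Compounds are pinned in duplicate onto adhered PC3M cells stably expressing GFP-tagged PTB and incubated 16 h at 37 C. Cells are then fixed, nuclei stained with Hoechst, and PNC-positive cells counted.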
Starred values were filed as active, the others as inactive; ? = inconclusive; / = no result given; ! = a repeat was not active; [ ] = another dose, or the depositor's remark. Only some compounds are listed: those with a hit (about 11% of all), similar ones and a draw of the others. Unless noted, calls come from the whole dose curve; as a rule, active = well fitted inhibition curve with a large enough effect (not every such curve was filed as active); inconclusive = small, poorly fitted or top-dose-only effect, or another doubt; inactive = no such curve, though single readings can be large or run the other way. Unless noted, % is set by controls: 0 for no effect and ±100 for the full control effect.

SMILES | ALDH1A1 inh | HPGD inh | PNC assembly inh
COc1ccc(CN(C)CC(=O)Nc2cc(OC)c([N+](=O)[O-])cc2C)c(OC)c1 | 4% | -7% | ?
N#C/C(=N\O)c1nc(-c2ccccc2)cs1 | 0% | -26% | -127*!
CCCCOc1ccc(NC(=O)C2CC=CCC2C(=O)O)cc1 (configuration not stated) | -3% | 2% | 23
CC(C)(C)C1CCc2onc(C(=O)O)c2C1 (configuration not stated) | 8% | / | /
NC(=O)N[C@H]1NC(=O)NC1=O | 7%[20.9 µM] | -4% | /
COc1cc(OC)c(N(C)S(=O)(=O)c2cccc(C(=O)OCC(=O)NCc3ccco3)c2)cc1Cl | -17% | / | /
O=C(O)Cc1sc(-c2ccccc2)nc1-c1ccccc1 | -3% | -17% | -15
CCN1C(=O)c2cccc3c(S(=O)(=O)N(C(=O)c4ccncc4)c4ccc(OC)cc4)ccc1c23 | ? | ? | -85*
N#CC(C#N)=C1C=CC=CN1/C(=C\c1ccccc1)C(=O)c1cccs1 | ? | ? | 28
CN(C)c1ccnc(Nc2ccc(O)cc2)c1C#N | 13% | / | /
O=C(N/N=C/c1cccc(O)c1)c1ccc(COc2ccc3c(c2)CCC3)o1 | -10% | -16% | 8
CC(C)P(=O)(c1cccc(C(=O)O)c1)C(C)C | 11% | -5% | 28
COc1ccc(C(=O)Nc2ccc(N3CCCCC3)cc2)cc1Br | 1% | -11% | 16
CCOC(=O)c1c(C)c(C(=O)NC(C)COC)c(C)n1CC (configuration not stated) | 4% | -19% | -102*
CCc1nn(CC(=O)Nc2ccc(Br)c(C)c2)c(=N)s1 | 11µM* | / | /
Cc1onc(-c2ccccc2Cl)c1C(=O)Nc1ccc(-c2cn3cccnc3n2)cc1 | ? | ? | -91*
COC(=O)c1cc(NC(=O)Cc2ccc(OC)cc2)cc(C(=O)OC)c1 | 0.89µM* | -15% | -9
CCCC(=O)NC(=S)Nc1ccc(Cl)cn1 | 25µM* | -14% | 38
Brc1ccc(C2=Nn3c(nnc3-c3cccnc3)SC2)s1 | -4% | -5% | 10
COc1ccc2c(C)nc(Nc3nc(C)c(C)c(=O)[nH]3)nc2c1 | ? | -11% | -3
O=C(NCc1ccccn1)c1ccc(CNS(=O)(=O)c2cccc(Cl)c2)cc1 | 3% | -7% | -20
Cc1ccccc1OCc1nc2ccc(S(=O)(=O)N3CCOCC3)cc2[nH]1 | 10µM* | 14µM* | -10
CC1CCN(C(=O)C(C)Sc2nc(-c3ccccc3)cc(C(F)(F)F)n2)CC1 (configuration not stated) | ? | 16µM* | -12
CCN(CC)c1ccc(C(=S)N2CCN(c3ccccc3)CC2)cc1 | ? | ? | 13
COc1ccccc1-c1cc(=O)c2cc(O)ccc2o1 | 17% | 16µM* | /
SMILES | ALDH1A1 inh | HPGD inh | PNC assembly inh
CC1(C)OC(=O)N(CCc2ccccc2)C1(C)O (configuration not stated) | 2% | -12% | -21
O=C(O)CN(CC(=O)O)CC(=O)O | -2% | -9% | /
CSCC[C@H](NC(=O)C1CCN(S(=O)(=O)c2ccc(C)cc2)CC1)C(=O)NC1CCS(=O)(=O)C1 (some centres not stated) | 8% | -8% | 9
O=C(O)/C(=C\c1ccc(Cl)cc1)c1ccc(F)cc1 | 20% | / | /
CC(C)OC(=O)CSc1nnc(-c2ccc(C(C)(C)C)cc2)n1N | 18µM* | 18µM* | 34
CN1CCN([C@@H](c2ccccc2)c2ccc(Cl)cc2)CC1 | 5%[20.9 µM] | -3% | /
CCOc1cccc(=O)c2c(C)n(Cc3ccccc3)c(C)c12 | -12% | / | /
CCOC(=O)c1cc(-c2ccc(/C=C3/C(=O)NC(=O)C(C#N)=C3C)o2)ccc1Cl | 8.9µM* | 22µM* | -13
COc1ccc(N2CCN(c3oc(COc4ccccc4Cl)nc3C#N)CC2)cc1 | -9% | -14% | -6
COc1ccc(CCNc2nnc(Sc3nnnn3-c3ccccc3)s2)cc1OC | 18µM* | -7% | -97*
O=C(CSc1ncc(-c2ccccc2)nn1)NCc1ccco1 | -3% | -24% | 28
COCCOC(=O)c1ccc(NC(=O)COc2ccc([N+](=O)[O-])cc2)cc1 | -13% | / | /
COc1ccc(-n2c(SCC3CNC(=O)O3)nnc2-c2ccc(Cl)cc2)cc1 (configuration not stated) | 8.9µM* | -4% | -20
CSCCC(N=CC1=C(O)CC(C)(C)CC1=O)C(=O)O (configuration not stated) | -9% | -10% | -7
Cc1ccc(CCNC(=O)C23CN(Cc4ccccc4)CC2C(c2cccc([N+](=O)[O-])c2)=NO3)cc1 (configuration not stated) | ? | -18% | ?
Nn1c(SCC(=O)Nc2ccc3c(c2)OCO3)nnc1C1CCCCC1 | -5% | -5% | -17
Cn1c(C(=O)N2CCCC(C(=O)NCCCSC3CCCCC3)C2)cc2sccc21 (configuration not stated) | 1.3µM* | -5% | ?
O=C(CCSCc1ccc(Cl)cc1)NCCc1ccccc1 | 3% | ? | 6
Cc1cccc(C)c1-n1c(C)cc(/C=C2\NC(=O)NC2=O)c1C | 16µM* | ? | -14
O=C(Nc1cccc(Oc2c(F)c(F)c(F)c(F)c2F)c1)N1C[C@@H]2C[C@@H](C1)c1cccc(=O)n1C2 | 3% | / | ?
CCN(CC)S(=O)(=O)c1cc(C(=O)Nc2ccncc2)ccc1Cl | ? | -11% | -12
Nc1nnc(SCC(=O)c2ccccc2)s1 | ? | -17% | -1
CC(=O)NC(NC(=S)N1CCCCCC1)C(Cl)(Cl)Cl (configuration not stated) | 6% | / | /
O=C(N/N=C/c1cccnc1)c1cc(-c2cccs2)nc2ccccc12 | ? | ? | -25
CCC1CCC2(CC1)NC(=O)N(CC(=O)c1c(C)[nH]c3ccccc13)C2=O (configuration not stated) | 2% | -13% | ?
SMILES | ALDH1A1 inh | HPGD inh | PNC assembly inh
NS(=O)(=O)c1ccc(N=C2C(=O)Nc3ccccc32)cc1 | -14%[13.5 µM] | -6% | /
O=C(NCCN1CCN(c2ccccc2)CC1)c1ccc(NC(=O)C2CCCO2)cc1 (configuration not stated) | 28µM* | -12% | ?
CC(c1ccccc1)C1CC(=O)N(Cc2ccccc2)C1=O (configuration not stated) | -4% | / | /
CCCCc1nc2c(c3c1C[C@H](C)OC3)CN(C(=O)c1ccco1)CC2 | 14%[13.5 µM] | -7% | /
O=C(CNC(=O)c1ccco1)OCc1ccc(C(=O)c2ccccc2)cc1 | -5% | / | /
O=C(NCCCN1CCOCC1)C(=O)N/N=C/c1ccc2c(c1)OCO2 | -1% | / | /
N=c1sccn1CC(=O)Nc1ccc(S(N)(=O)=O)cc1 | 7.1µM* | / | /
COc1ccc(/C=N/N=C2/NC(=O)CC(C(=O)O)S2)cc1 (configuration not stated) | 9% | -12% | -11
O=S(=O)(NCCSc1ccccc1)c1ccc2c(c1)OCCO2 | 0.56µM* | -17% | 42
CCc1ccc(NC(=O)Cc2c(C(=O)O)n(C)c3ccccc23)cc1 | -1% | / | /
COCCCNC(=S)N(Cc1cccnc1)Cc1ccc(OC)c(OC)c1 | 9% | -7% | 16
COc1cc(/C=C2\C(=O)N(CCC#N)N=C2C)c(Br)cc1OC(C)C | -8% | 8.9µM* | 0
O=C(CC(=O)NC1CCCCC1)N/N=C/c1ccccc1Cl | 5% | -18% | 34

Screens as filed in PubChem BioAssay.
